One may read the AC50 as the concentration at which the activity in the assay is half-maximal.

Our source for the outcome and AC50 values is PubChem BioAssay (EPA / NIEHS).

SMILES strings stand for the structures. Calls of active or inactive are those of the source. The calls were made as follows: active = hit-call score of the fitted dose curve at least 0.9, where 1 is the maximum; inactive = score below 0.9.

Holding throughout (conditions): mRNA level, 48 h; actives raise or lower the signal
Read-out in assay [1]: 3-Hydroxy-3-Methylglutaryl-CoA Synthase 2 (HMGCS2), HMGCS2 (gene 3158)
The assay is described as follows: LTEA_HepaRG_HMGCS2: Life Technologies and Expression Analysis (LTEA) Assay for 3-Hydroxy-3-Methylglutaryl-CoA Synthase 2 (HMGCS2) using HepaRG (AID 2283504). An outline of the steps: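 Human HepaRG cells in serum-free induction medium were exposed in duplicate for 48 h to 8-point half-log series from 100 uM top in 0.5% DMSO. HMGCS2 mRNA measured by TaqMan qRT-PCR, normalised to ACTB, GAPDH, POLR2A; bidirectional fit versus DMSO.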

Read-out in a further assay: HGF (gene 3082)
In words: LTEA_HepaRG_HGF: Life Technologies and Expression Analysis (LTEA) Assay for Hepatocyte Growth Facto (HGF) using HepaRG (AID 2283505). An outline of the steps: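 Differentiated HepaRG cells in serum-free induction medium exposed 48 h in duplicate, 8 half-log concentrations from 100 uM in 0.5% DMSO. HGF mRNA by qRT-PCR, normalised to ACTB, GAPDH, POLR2A; bidirectional fitting.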

Read-out in assay [2]: Insulin Like Growth Factor 1 (IGF1), IGF1 (gene 3479)
The assay is described as follows: LTEA_HepaRG_IGF1: Life Technologies and Expression Analysis (LTEA) Assay for Insulin Like Growth Factor 1 (IGF1) using HepaRG (AID 2283506). An outline of the steps: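 Endpoint: IGF1 mRNA change by qRT-PCR, housekeeping-normalized, fitted bidirectionally relative to 0.5% DMSO vehicle. Human HepaRG cells were treated 48 h in serum-free induction medium, eight half-log concentrations topping at 100 uM.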

Read-out in assay [3]: Intercellular Adhesion Molecule 1 (ICAM1), ICAM1 (gene 3383)
In words: LTEA_HepaRG_ICAM1: Life Technologies and Expression Analysis (LTEA) Assay for Intercellular Adhesion Molecule 1 (ICAM1) using HepaRG (AID 2283507). An outline of the steps:
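Differentiated human HepaRG cells in serum-free induction medium exposed 48 h in duplicate to 8 half-log concentrations (top 100 uM, 0.5% DMSO). ICAM1 mRNA quantified by TaqMan qRT-PCR, normalized to ACTB, GAPDH and POLR2A; bidirectional fitting versus DMSO.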

Read-out in assay [4]: Insulin-like growth factor-binding protein 1 (IGFBP1), IGFBP1 (gene 3484)
In words: LTEA_HepaRG_IGFBP1: Life Technologies and Expression Analysis (LTEA) Assay for Insulin-like growth factor-binding protein 1 (IGFBP1) using HepaRG (AID 2283508). An outline of the steps: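 HepaRG cells, plated 48 h then switched to serum-free induction medium, exposed in duplicate for 48 h to 8-point half-log series from 100 uM in 0.5% DMSO. mRNA measured by qRT-PCR, normalized to ACTB/GAPDH/POLR2A; bidirectional fit versus DMSO.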

Read-out in assay [5]: Interleukin 6 (IL6), IL6 (gene 3569)
The assay is described as follows: LTEA_HepaRG_IL6: Life Technologies and Expression Analysis (LTEA) Assay for Interleukin 6 (IL6) using HepaRG (AID 2283509). An outline of the steps: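 Changes in IL6 mRNA, up or down relative to 0.5% DMSO controls, were derived from concentration-response curves in human HepaRG cells treated for 48 h at up to 100 uM, with ACTB, GAPDH and POLR2A as normalizers.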

Read-out in assay [6]: Interleukin 6 Receptor (IL6R), IL6R (gene 3570)
In words: LTEA_HepaRG_IL6R: Life Technologies and Expression Analysis (LTEA) Assay for Interleukin 6 Receptor (IL6R) using HepaRG (AID 2283510). Summed up: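 In this HepaRG screen, test chemicals act on cells for 48 h at up to 100 uM (eight half-log points, duplicate wells). IL6R expression is quantified by qRT-PCR after normalization to ACTB, GAPDH and POLR2A, with DMSO as baseline.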

Read-out in assay [7]: Potassium channel subfamily K member 1 (KCNK1), KCNK1 (gene 3775)
In words: LTEA_HepaRG_KCNK1: Life Technologies and Expression Analysis (LTEA) Assay for Potassium channel subfamily K member 1 (KCNK1) using HepaRG (AID 2283511). An outline of the steps: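 Human HepaRG cultures receive test chemicals for 48 h in 0.5% DMSO, top concentration 100 uM with half-log dilutions. Induction or suppression of KCNK1 mRNA relative to DMSO is derived by bidirectional fitting of qRT-PCR data.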

Read-out in assay [8]: Keratin 19 (KRT19), KRT19 (gene 3880)
The assay is described as follows: LTEA_HepaRG_KRT19: Life Technologies and Expression Analysis (LTEA) Assay for Keratin 19 (KRT19) using HepaRG (AID 2283512). An outline of the steps: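 Differentiated HepaRG cells in serum-free induction medium, exposed 48 h in duplicate to 8 half-log concentrations up to 100 uM in 0.5% DMSO. KRT19 mRNA by qRT-PCR, normalized to ACTB, GAPDH, POLR2A; bidirectional fit vs DMSO.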

Read-out in assay [9]: JUN Transcription Factor, JUN (gene 3725)
The assay is described as follows: LTEA_HepaRG_JUN: Life Technologies and Expression Analysis (LTEA) Assay for JUN Transcription Factor using HepaRG (AID 2283513). An outline of the steps: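 Gene-expression endpoint: JUN mRNA (qRT-PCR, normalized to three reference genes) in HepaRG cultures treated 48 h with chemicals, duplicate wells, 100 uM maximum with half-log dilutions; bidirectional fitting relative to 0.5% DMSO.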

Take `N#CC(Br)Br`: the result (in assay [1]; with HGF (gene 3082); in assay [2]; in assay [3]; in assay [4]; in [5]) was inactive. Besides, the outcome in assay [6], in [7], in assay [8] and in [9] was inactive.
With `Cc1ccc(N=C=O)cc1N=C=O`, the AC50 was 68.7 µM (active) in [1]; 24 µM (active) in assay [3]; 29.4 µM (active) in assay [4]; 73.5 µM (active) in assay [5]; 23.9 µM (active) in assay [8]. Moreover, the result (in the assay with HGF (gene 3082); in assay [2]; in assay [7]; in assay [9]) was inactive.
Turning to `COC(=O)Nc1nc2ccccc2[nH]1`, the outcome (in [1]; with HGF (gene 3082); in [2]; in [3]; in [4]; in assay [5]) was inactive. Further, the result in assay [6], in [7] and in [9] was inactive. Besides, the AC50 in assay [8] was 7.44 µM (active).
`c1ccc2c(c1)-c1cccc3cccc-2c13`: the result (in assay [1]; in the assay with HGF (gene 3082); in [2]; in [3]; in assay [4]; in [5]) was inactive. Also, the outcome in assay [7], in [8] and in assay [9] was inactive.
On to `C1=Cc2cccc3cccc1c23`, for which the outcome (in assay [1]; with HGF (gene 3082); in [2]; in [3]; in assay [4]; in assay [5]) was inactive. Besides, the result in [6], in assay [7], in assay [8] and in [9] was inactive.
With `Oc1ccc2ccc3cccc4ccc1c2c34`, the call (in assay [1]; with HGF (gene 3082); in [2]; in assay [3]; in assay [4]; in assay [5]) was inactive. The result in [7] and in assay [9] was inactive. Further, the AC50 in assay [8] was 8.53 µM (active).
For the molecule `Clc1ccc(C(c2ccc(Cl)cc2)C(Cl)Cl)cc1`, the call (in assay [1]; in the assay with HGF (gene 3082); in assay [2]; in assay [3]; in assay [4]; in [5]) was inactive. The molecule was called inactive in assay [7], in assay [8] and in assay [9].
On to `Nc1ccc(Oc2ccc(N)cc2)cc1`, for which the molecule was called inactive (in [1]; with HGF (gene 3082); in assay [2]; in [3]; in [4]; in assay [5]). In addition, the outcome in [6], in [7], in assay [8] and in assay [9] was inactive.
Regarding `Nc1ccc(Cc2ccc(N)cc2)cc1`, the molecule was called inactive (in [1]; with HGF (gene 3082); in assay [2]; in assay [3]; in [4]; in assay [5]). In addition, the call in assay [7], in assay [8] and in assay [9] was inactive.
With `ClC1=C(Cl)C2(Cl)C3C(Cl)C=CC3C1(Cl)C2(Cl)Cl` (stereo not given), the molecule was classed as inactive (in [1]; with HGF (gene 3082); in assay [3]; in assay [4]; in assay [5]; in [7]). For the same molecule, the call in assay [8] and in assay [9] was inactive. Moreover, the AC50 in [2] was 5.6 µM (active).
Take `CN(C)c1ccc(C(=O)c2ccc(N(C)C)cc2)cc1`: the molecule was called inactive (in [1]; with HGF (gene 3082); in [2]; in assay [3]; in assay [4]; in [5]). In addition, the molecule was called inactive in assay [7] and in assay [9]. In [8], the AC50 is 13.5 µM (active).
For `O=[N+]([O-])C(Br)(CO)CO`, the outcome (in [1]; with HGF (gene 3082); in assay [2]; in assay [3]; in [4]; in assay [5]) was inactive. The molecule was called inactive in assay [6], in assay [7], in assay [8] and in [9].
Take `COC(=O)c1ccccc1N`: the call (in [1]; with HGF (gene 3082); in assay [2]; in assay [3]; in [4]; in assay [5]) was inactive. Also, the molecule was called inactive in assay [6], in assay [7], in assay [8] and in [9].
Turning to `CCCCOC(=O)c1ccccc1C(=O)OCc1ccccc1`, the result (in assay [1]; in the assay with HGF (gene 3082); in assay [2]; in assay [3]; in assay [4]; in assay [5]) was inactive. In addition, the molecule was called inactive in [7], in assay [8] and in assay [9].
As to `OCCCl`, the molecule was classed as inactive (in assay [1]; with HGF (gene 3082); in assay [2]; in assay [3]; in assay [4]; in assay [5]). The result in assay [7], in assay [8] and in assay [9] was inactive.
On to `OCCCBr`, for which the outcome (in assay [1]; in the assay with HGF (gene 3082); in assay [2]; in assay [3]; in [4]; in assay [5]) was inactive. Besides, the result in assay [7], in assay [8] and in assay [9] was inactive.
Regarding `CC(C)(C)OOC(=O)c1ccccc1`, the result (in assay [1]; in the assay with HGF (gene 3082); in assay [2]; in [3]; in assay [4]; in assay [5]) was inactive. Also, the molecule was classed as inactive in assay [7], in [8] and in assay [9].
For the molecule `Cc1cc(N=Nc2ccccc2C)ccc1N`, the AC50 in [1] is 12.8 µM (active); in [2], 4.25 µM (active); in [4] it was 9.92 µM (active); in assay [8], 17.2 µM (active). Besides, the call (with HGF (gene 3082); in assay [3]; in assay [5]; in assay [7]; in assay [9]) was inactive.
With `CS(=O)(=O)NC(=O)c1cc(Oc2ccc(C(F)(F)F)cc2Cl)ccc1[N+](=O)[O-]`, the AC50 in [1] is 7.76 µM (active). In addition, the molecule was called inactive (with HGF (gene 3082); in assay [2]; in assay [3]; in assay [4]; in assay [5]; in assay [7]). The result in assay [8] and in assay [9] was inactive.
As to `ClCCOCCCl`, the result (in assay [1]; with HGF (gene 3082); in [2]; in [3]; in [4]; in assay [5]) was inactive. Besides, the outcome in assay [7], in assay [8] and in [9] was inactive.
In the case of `CCN(CC)CCO`, the molecule was classed as inactive (in assay [1]; with HGF (gene 3082); in assay [2]; in [3]; in [4]; in assay [5]). The result in assay [7], in assay [8] and in [9] was inactive.
